Screening data (PubChem)
Sampled rows, rich in hits. Any-hit rate of the full collection: about 7.3%.
NPC1 promoter act = activators of NPC1 promoter. Huh7 NPC1 promoter luciferase reporter, 24 h. Potency, µM (doses to about 9.22 µM), without a hit: at the highest dose activation, most hits filed as activators. hit rate 2.4% among 320,000. AID 485313; also: % of control where 0% means no effect; nearly all actives have a fitted effect of over 60% in size
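Luminescence from an NPC1 promoter-driven luciferase reporter in stably transfected Huh7 cells was measured after 24 h compound treatment at 37 °C, followed by 10 min ambient incubation with luciferase detection reagent.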
Luc counter = counter-screen: inhibitors of Kinase-Glo firefly luciferase. Q27757. Kinase-Glo luciferase, ATP luminescence, 8 min. Potency, µM (highest dose often 38.3 µM), inactives show top-dose activity change, negative = inhibition, hits mostly inhibitors. hit rate 0.28% among 200,000. AID 1379; also: % is scaled to controls: 0 for no effect and ±100 for the full control effect; nearly all actives have a fitted effect of over 60% in size
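Light output from Kinase-Glo luciferase with luciferin and 10 uM ATP in 50 mM imidazole pH 7.2, KCl, MgCl2, Tween 20, BSA; compound pin-delivered, 8-min ambient incubation, then luminescence read.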
SMN2 splice up = enhancers of SMN2 splice variant expression; HEK293 SMN2-luciferase splicing reporter, luminescence, 30-36 h; Potency, µM (top dose mostly 46.1 µM), for the others: top-dose activity change, positive = activation, most hits filed as activators; hit rate 2.8% among 210,000; AID 1458; also: % of control where 0% means no effect; nearly all actives have a fitted effect of over 55% in size
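HEK293 cells carry an SMN2 […]–luciferase reporter in which exon 7 inclusion puts luciferase in frame. Cells were plated 10-12 h before compound addition, then incubated 30-36 h at 37C. ONE-Glo luminescence was read; sodium butyrate at 4.5 mM final served as control.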
FLuc counter = inhibits or activates purified firefly luciferase, miR-21 counter-screen; P08659; purified FLuc, Km substrates, luminescence inhibition; Potency, µM (doses to about 57.5 µM), without a hit: top-dose activity change, negative = inhibition, most hits filed as inhibitors; hit rate 6.9% among 360,000; AID 588342;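 also: plate controls were vehicle for no effect and reference inhibitor for full effect; nearly all actives have a fitted effect of over 55% in size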
Target sequence (P08659 whole entry, looked up): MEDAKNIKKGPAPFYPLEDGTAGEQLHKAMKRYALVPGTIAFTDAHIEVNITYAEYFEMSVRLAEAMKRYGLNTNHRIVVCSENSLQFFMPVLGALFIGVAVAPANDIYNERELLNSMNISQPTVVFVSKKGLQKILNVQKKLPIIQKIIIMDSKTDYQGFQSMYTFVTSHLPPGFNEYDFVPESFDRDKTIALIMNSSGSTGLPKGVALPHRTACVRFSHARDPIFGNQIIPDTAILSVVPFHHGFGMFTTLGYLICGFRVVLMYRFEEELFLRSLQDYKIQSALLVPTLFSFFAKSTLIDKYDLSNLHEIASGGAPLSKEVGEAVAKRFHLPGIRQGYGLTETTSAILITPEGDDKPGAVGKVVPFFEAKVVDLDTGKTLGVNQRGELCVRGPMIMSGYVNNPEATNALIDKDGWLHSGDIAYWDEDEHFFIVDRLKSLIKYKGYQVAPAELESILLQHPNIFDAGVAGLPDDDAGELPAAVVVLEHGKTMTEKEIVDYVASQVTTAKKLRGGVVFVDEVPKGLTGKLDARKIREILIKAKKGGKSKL
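Purified P. pyralis luciferase (10nM final) with 10uM D-luciferin and 10uM ATP (Km levels) in 50mM Tris acetate pH 7.5, 10mM Mg acetate, 0.01% Tween-20, 0.05% BSA; qHTS 6-point titration, ~60 µM downward; luminescence read.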
Rab9 prom act = activators of Rab9 promoter; Potency, µM (top dose mostly 9.22 µM), for the others: at the highest dose activation, negative = inhibition, usual class: activators; AID 485297; Huh7 Rab9 promoter-luciferase reporter, luminescence, 24 h; hit rate 2.8% among 320,000; also: % of control where 0% means no effect; nearly all actives have a fitted effect of over 60% in size
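Quantitative HTS format; Huh7 Rab9-luciferase reporter cells (1500/well) receive compound 2 h post-plating, incubate 24 h at 37 °C, then get luciferase reagent for 10 min before luminescence reading.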
* = called active by the depositor; ? = inconclusive; . = no result shown; [ ] = dose if it differs, or a comment. Calls follow the shape of the dose curve; as a rule, active = well fitted curve in the direction sought with a large enough effect; inconclusive = small, poorly fitted or top-dose-only effect, or another doubt; inactive = no such curve, though single readings can be large; an effect the other way counts as inactive or inconclusive. Potency is read from the fitted curve at half-maximal effect.

SMILES	NPC1 promoter act	Luc counter	SMN2 splice up	FLuc counter	Rab9 prom act
COCCNC(=O)CN1C(=O)c2cccnc2Sc2ccccc21	.	.	.	-7.3%	.
Cc1ccc2c(cnn2C(=O)CCCC(=O)NCc2ccc(F)cc2)c1	6.8%	.	.	13.5µM*	28.6%
COc1cc(NC(=O)c2ccccc2-n2cnnn2)cc(OC)c1	-1.7%	.	.	-1.9%	-3.4%
Cc1cccc(-c2nc3c4ccccc4nc(NCc4ccccc4Cl)n3n2)c1	.	.	29.4%	?	.
O=C(Cc1ccccc1)Nc1ccc(CN2CCOCC2)cc1	?	-1.4%	22.4µM*	?	?
CC1=C(C#N)C(=O)NC(=O)/C1=C\c1ccc(-c2ccc(C)cc2[N+](=O)[O-])o1	4.0%	-3.6%	-4.3%	26.9µM*	1.3%
Fc1ccc(-c2nn(-c3ccc(Cl)cc3)c3c2cnc2ccc(F)cc23)cc1	.	.	.	-0.5%	.
O=C(Cc1cccs1)NC1CC(=O)N(c2ccccc2)C1 (stereo not given)	.	.	.	-1.5%	.
CCCCn1c(/C=N/Nc2nc3ccccc3[nH]2)nc2ccccc21	-3.6%	2.9%	-78.9%	?	-31.4%
O=C(COC(=O)c1ccc(OC(F)F)cc1)Nc1cccc(S(=O)(=O)NC2=NCCC2)c1	-1.4%	.	.	-5.2%	2.8%
CCOc1cc(/C=C2/C(=N)N3C(=NC2=O)SN=C3S(=O)(=O)CC)ccc1OC(=O)c1ccco1	2.7%	.	.	-21.4%	-0.6%
O=C(O)Cc1sc(Nc2ccccc2)nc1-c1ccc(Cl)cc1	-12.9%	1.5%	10.9%	?	-0.5%
Cn1c2ccc(F)cc2c2nc3ccccc3nc21	27.9%	.	.	?	11.8%
O=C(Cc1ccc(Br)cc1)c1ccc(O)cc1O	3.16µM*	.	.	15.1µM*	?
O=C(/C=C/c1ccccc1)Nc1ccc(Br)cn1	2.9%	0.6%	11.2µM*	?	1.41µM*
O=C(Nc1ccc(N2CCCC2)c(Cl)c1)c1cccs1	0.708µM*	?	2.82µM*	2.39µM*	0.447µM*
COc1cccc(N2CC(NC(=O)c3ccc(S(=O)(=O)N4CCOCC4)cc3)CC2=O)c1 (stereo not given)	.	.	.	-1.5%	.
COc1ccc(-n2c(C)cc(/C=C(\C#N)C(=O)NCc3ccco3)c2C)cc1	8.0%	4.4%	-7.4%	12µM*	0.2%
CN1CCN(C2(CNC(=O)c3ccc(C(C)(C)C)cc3)CCCCC2)CC1	.	.	.	-0.4%	.
O=C(NCc1ccc(F)cc1)c1cnc(N2CCOCC2)c2ccccc12	.	.	.	4.5%	.
CCN(CC)S(=O)(=O)c1cccc(-c2nnc(SCc3nc4ccccc4s3)o2)c1	13.9%	-0.3%	-45.1%	15.1µM*	?
CCCc1cc(C(=O)Nc2cccc(Cl)c2)no1	0.1%	-9.1%	15.7%	1.9µM*	-2.8%
O=C(NCc1ccc(F)cc1)c1cc2cccc3c2n1CCS3	.	.	.	0.1%	.
COc1ccc(Cl)cc1NC(=O)Nc1ccccc1SC	-1.1%	-2.3%	-4.0%	5.7%	-4.4%
COC(=O)c1c(-n2c(C)cc(C=O)c2C)sc2c1CCCC2	-3.5%	-8.7%	-20.6%	12µM*	1.8%
SMILES	NPC1 promoter act	Luc counter	SMN2 splice up	FLuc counter	Rab9 prom act
NC(=O)c1cccnc1Nc1ccccc1Cl	2.9%	-0.3%	-18.8%	?	1.1%
O=C(c1csnn1)N1CCC2(CCCN(c3ccc(-c4ccccc4)cc3)C2)CC1	.	-3.5%	17.8µM*	.	.
Cc1scc(C(=O)N/N=C/c2ccsc2)c1C	?	-4.7%	17.8µM*	2.13µM*	2.82µM*
O=[N+]([O-])c1ccc(Cl)c(S(=O)(=O)Nc2cccc(-c3ccc(N4CCOCC4)nn3)c2)c1	?	.	.	2.39µM*	?
COc1cc(/C=N/OCC(=O)NC2CCCCC2C)ccc1OCc1ccc(Cl)cc1 (stereo not given)	?	2.5%	?	6.75µM*	2.82µM*
CCOC(=O)c1c(C)[nH]c(C(=O)COC(=O)C2(C)CC2(Cl)Cl)c1C (stereo not given)	?	0.7%	-7.8%	13.5µM*	3.16µM*
Cc1cccc(C(=O)NCC(=O)OCc2cc(=O)n3nc(C4CC4)sc3n2)c1	.	.	.	-2.1%	.
O=C(NCCc1ccccc1)Nc1ccc(Cl)cc1	2.51µM*	2.0%	11.2µM*	6.75µM*	3.16µM*
CC(Oc1ccc2c3c(c(=O)oc2c1)CCCC3)C(=O)NCc1ccncc1 (stereo not given)	-1.2%	.	.	-6.3%	1.2%
O=C(Nc1ccc2c(c1)OCO2)Nc1ccc(Br)cn1	3.98µM*	-1.8%	12.6µM*	6.01µM*	1.58µM*
C/C=C/C=C\C(=O)Nc1cccc(C2=NOC3(C2)C[C@@H](C(N)=O)N(C(=O)c2cc([N+](=O)[O-])cc([N+](=O)[O-])c2C)C3)c1 (stereo not given in full)	-1.6%	.	.	7.57µM*	-1.3%
C=C(C)C1CC=C(C)/C(=N/NC(=O)c2cccs2)C1 (stereo not given)	?	1.7%	?	4.78µM*	?
CC1CC1C(=O)Nc1nc(-c2ccccn2)cs1 (stereo not given)	0.6%	-3.9%	-26.1%	?	?
COc1cccc(/C=C/C(=O)c2ccc3c(c2)OCCO3)c1OC	3.16µM*	.	.	0.757µM*	?
CCOC(=O)c1cccc(NC(=O)NCCc2c(C)nn(C)c2C)c1	.	.	.	-0.9%	.
NS(=O)(=O)c1ccc(N=Nc2cc3ccccc3c(C(=O)O)c2O)cc1	.	-2.6%[7.66 µM]	-2.8%[9.22 µM]	.	.
COC(=O)c1sccc1-n1cccc1C(=O)C(=O)Nc1ccc(F)cc1	-2.2%	-2.7%	-27.1%	-0.2%	-13.0%[1.84 µM]
COCOc1c2c(c(OCOC)c3c(OCOC)cccc13)/C(=N/N[S+](=O)([O-])c1ccc(C)cc1)C1=C2CCCC1	.	1.2%	4.7%	.	.
O=C(CSc1nc2ccsc2c(=O)n1NC(=O)c1ccccc1)Nc1nccs1	11.8%	-1.3%	20µM*	-7.4%	25.2%
Nc1ccc(N=Nc2ccc(N)cc2)cc1	?	-0.9%	14.1µM*	7.57µM*	?
Cc1ccc(NC(=O)C2CC3CCC2C3)c(Br)c1 (stereo not given)	3.98µM*	.	.	16.9µM*	?
O=C(NCCCn1ccnc1)c1cc(-c2ccc(Cl)cc2)nc2ccccc12	0.0%	-1.2%	0.7%	23.9µM*	-5.2%
Cc1ccc(OCc2nc3ccccc3[nH]2)cc1	1.41µM*	-14.3%	3.55µM*	1.35µM*	0.631µM*
COc1ccc2c(Sc3ccccc3)c(C(=O)NCc3ccc(OC(C)C)cc3)[nH]c2c1	.	.	.	-0.7%	.
Cc1cc(C=C2C(=O)c3ccccc3C2=O)c(C)n1-c1ccc(Cl)cc1	8.0%	-14.2%	-60.1%	0.675µM*	3.5%
COC(=O)c1ccc(CSc2nnc(N)s2)cc1	?	1.3%	7.2%	?	?
CCOC(=O)Cn1c(=O)cc(-c2ccccc2)c2c(C)nn(C)c21	.	.	.	-13.7%	.
COc1ccc(/C=C/C(=O)c2ccc(OC)cc2OC)c(OC)c1	17.0%	.	.	19µM*	8.9%
